A number with no mark means an inactive call. Inconclusive results are not listed. The source made the active and inactive calls. Unless noted, calls come from the whole dose curve; as a rule, active = well fitted curve in the direction sought with a large enough effect in the repeat runs; inconclusive = weak or mixed curves; inactive = no such curve, though single readings can be large; an effect the other way counts as inactive or inconclusive.

The target of assay [1] is Thyrotropin-releasing hormone receptor (Homo sapiens) (UniProt P34981). Briefly: qHTS assay to identify small molecule agonists of the thyrotropin-releasing hormone receptor (TRHR) signaling pathway (AID 1346891; calls by dose curve;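 note: HEK293 cells expressing TRHR with calcium dye readout; series mostly up to about 58 µM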). A digest of the protocol: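 HEK293/TRHR cells, 1500 per well, 18 h 37 °C; Ca dye 2 h 37 °C; pin-tool compound addition (agonist mode); kinetic fluorescence 3 min, 1 s reads; 15 concentrations, triplicate.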
Chain of Thyrotropin-releasing hormone receptor (Homo sapiens) (P34981 whole entry, looked up): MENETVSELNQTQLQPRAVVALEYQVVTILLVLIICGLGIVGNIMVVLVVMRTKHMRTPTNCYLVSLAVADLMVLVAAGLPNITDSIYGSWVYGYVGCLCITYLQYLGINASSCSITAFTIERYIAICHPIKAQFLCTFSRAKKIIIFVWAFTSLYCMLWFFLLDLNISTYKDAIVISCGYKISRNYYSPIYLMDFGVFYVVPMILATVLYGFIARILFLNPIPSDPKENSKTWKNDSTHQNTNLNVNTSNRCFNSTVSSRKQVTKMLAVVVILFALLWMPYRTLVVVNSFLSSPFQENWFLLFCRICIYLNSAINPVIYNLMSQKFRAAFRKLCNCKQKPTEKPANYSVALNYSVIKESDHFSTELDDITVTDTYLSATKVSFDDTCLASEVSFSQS
A general note: In qHTS, concentration-response curves come from the screen itself.

Assay [2] is described as follows: Human pregnane X receptor (PXR) small molecule agonists, qHTS cell viability counter screen (AID 1346977). Note: nearly all actives have a fitted effect of over 50% in size. Note: potency is the fitted concentration of half-maximal effect. The method in brief:
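Fluorescence read-out (CellTiter-Fluor) of viability in PXR-Luc HepG2 cells, multiplexed with the luciferase agonist read. Compounds in DMSO added after 5hr plating; 24hr total exposure at 37C, 5% CO2.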

Assay [3] can be described thus: Caspase-3/7 induction in HepG2 cells by small molecules, qHTS assay (AID 1346978). Note: nearly all actives have a fitted effect of over 15% in size. A digest of the protocol: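 Wild-type HepG2 cells, 2,000/well, settled 5 hr at 37 C and 5% CO2, then compound-treated for 17 hr; caspase-3/7 activity read by luminescent Caspase-Glo 3/7 after 30 min at room temperature.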
The nature of assay [4]: Caspase-3/7 induction in CHO-K1 cells by small molecules, qHTS cell viability counter screen (AID 1346979). Note: nearly all actives have a fitted effect of over 35% in size. Note: potency is the fitted concentration of half-maximal effect. A digest of the protocol: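 CHO-K1 wt, 1,500 cells/well; 5hr pre-incubation 37C/5% CO2; compound pin transfer (DMSO); 16hr exposure; CellTiter-Fluor added, 1hr, fluorescence read.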
The nature of assay [5]: Caspase-3/7 induction in CHO-K1 cells by small molecules, qHTS assay (AID 1346980). Note: nearly all actives have a fitted effect of over 15% in size. A digest of the protocol: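 Wild-type CHO-K1 cells exposed to compounds for 17hr at 37 C, 5% CO2. Caspase-3/7 activity then measured by Caspase-Glo 3/7 luminescence after 30min at room temperature.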
A short description of assay [6]: Caspase-3/7 induction in HepG2 cells by small molecules, qHTS cell viability counter screen (AID 1346981). For activity change, negative = cytotoxicity: series mostly up to about 92 µM. Note: nearly all actives have a fitted effect of over 30% in size. Note: potency is the fitted concentration of half-maximal effect. The method in brief: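 Steps: seed 2,000 HepG2 cells per well; incubate 5 hr at 37 C; pin-add compounds in DMSO; incubate 16 hr; add CellTiter-Fluor; after 1 hr at 37 C and 5% CO2, read fluorescence.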
In assay [7] the target is Cytochrome P450 2D6 (Homo sapiens) (UniProt P10635). Briefly: Cytochrome P450 Family 2 Subfamily D Member 6 (CYP2D6) small molecule antagonists: luciferase reporter qHTS assay (AID 1671196). For activity change, negative = inhibition: series mostly up to about 120 µM. Note: nearly all actives have a fitted effect of over 50% in size. Note: potency is the fitted concentration of half-maximal effect. A digest of the protocol:
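P450-Glo format: CYP2D6 converts a proluciferin substrate to luciferin in an NADPH-driven reaction lasting 1 h at room temperature. Light output, proportional to CYP2D6 activity, reflects interference by test chemicals.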
In general terms: Reporter assays use an easily measured gene product as a stand-in for the process of interest.

The target of assay [8] is Cytochrome P450 2C19 (Homo sapiens) (UniProt P33261). Briefly: Cytochrome P450 Family 2 Subfamily C Member 19 (CYP2C19) small molecule antagonists: luciferase reporter qHTS assay (AID 1671197). For activity change, negative = inhibition: series mostly up to about 120 µM. Note: nearly all actives have a fitted effect of over 65% in size. Note: potency is the fitted concentration of half-maximal effect. A digest of the protocol:
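Inhibition of CYP2C19 was scored from loss of luminescence in a P450-Glo proluciferin substrate assay, NADPH-started and run 1 h at 37C, with ketoconazole as positive control.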

The target in assay [9] is Cytochrome P450 1A2 (Homo sapiens) (UniProt P05177). Briefly: Cytochrome P450 Family 1 Subfamily A Member 2 (CYP1A2) small molecule antagonists: luciferase reporter qHTS assay (AID 1671199). For activity change, negative = inhibition: series mostly up to about 120 µM. Note: nearly all actives have a fitted effect of over 50% in size. Note: potency is the fitted concentration of half-maximal effect. A digest of the protocol: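 Inhibition of CYP1A2 conversion of proluciferin to luciferin, detected by luminescence. Reaction run 1 h at room temperature with NADPH regeneration after brief compound preincubation.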
Chain of Cytochrome P450 1A2 (Homo sapiens) (P05177 whole entry, looked up): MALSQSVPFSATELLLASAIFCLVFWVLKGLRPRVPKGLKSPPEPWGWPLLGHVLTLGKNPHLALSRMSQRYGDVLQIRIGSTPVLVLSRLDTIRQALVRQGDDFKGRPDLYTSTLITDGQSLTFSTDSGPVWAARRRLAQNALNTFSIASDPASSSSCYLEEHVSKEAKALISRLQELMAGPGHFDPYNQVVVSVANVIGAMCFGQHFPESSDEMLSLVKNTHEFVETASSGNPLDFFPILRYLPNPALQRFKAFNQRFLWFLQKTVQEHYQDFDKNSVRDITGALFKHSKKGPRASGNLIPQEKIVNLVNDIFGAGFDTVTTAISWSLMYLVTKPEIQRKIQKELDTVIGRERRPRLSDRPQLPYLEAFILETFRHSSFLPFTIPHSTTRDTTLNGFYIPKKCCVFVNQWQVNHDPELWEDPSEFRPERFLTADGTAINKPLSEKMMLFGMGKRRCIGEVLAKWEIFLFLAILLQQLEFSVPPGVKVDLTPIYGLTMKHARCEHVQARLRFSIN

The target of assay [10] is Voltage-gated inwardly rectifying potassium channel KCNH2 (Homo sapiens) (UniProt Q12809). Briefly: Human Ether-a-go-go-Related Gene (hERG) channel small molecule antagonists: fluorescence cell-based qHTS assay (AID 1671200).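 Note: hERG-expressing U2OS cells given a thallium stimulus after FluxOR II dye loading; series mostly up to about 77 µM; nearly all actives have a fitted effect of over 50% in size.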 The method in brief:
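Read-out: thallium influx as a surrogate for potassium, tracked as fluorescence (480 nm ex/540 nm em) every second for 2 min after Stimulus Buffer addition in dye-loaded hERG-U2OS cells.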

The target in assay [11] is Nuclear receptor subfamily 1 group I member 2 (Homo sapiens) (UniProt O75469). Put plainly: Human pregnane X receptor (PXR) small molecule agonists, qHTS assay (AID 1346982). Note: nearly all actives have a fitted effect of over 35% in size. Note: potency is the fitted concentration of half-maximal effect. A digest of the protocol:
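Agonist mode qHTS: PXR-Luc HepG2 cells plated 5 hr before DMSO-dissolved compounds were pinned in, cultured 24 hr at 37 C, 5% CO2; ONE-Glo luminescence readout.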

For assay [12], the target named is Nuclear receptor subfamily 1 group I member 2 (Rattus norvegicus) (UniProt Q9R1A7). Briefly: Rat pregnane X receptor (rPXR) activation by small molecules, qHTS assay (AID 1346983). Note: nearly all actives have a fitted effect of over 20% in size. The note with it: rPXR luciferase reporter cells, One-Glo luminescence, 24 h; max activation: hits give high values. A digest of the protocol: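 Cell-based rPXR activation assay: rPXR cells, 2,000 per well, rested 5hr at 37 C, then exposed to compounds in DMSO for 24 hr at 37 C. Luciferase activity read by One-Glo luminescence after 30 min at room temperature.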
Chain of Nuclear receptor subfamily 1 group I member 2 (Rattus norvegicus) (Q9R1A7 whole entry, looked up): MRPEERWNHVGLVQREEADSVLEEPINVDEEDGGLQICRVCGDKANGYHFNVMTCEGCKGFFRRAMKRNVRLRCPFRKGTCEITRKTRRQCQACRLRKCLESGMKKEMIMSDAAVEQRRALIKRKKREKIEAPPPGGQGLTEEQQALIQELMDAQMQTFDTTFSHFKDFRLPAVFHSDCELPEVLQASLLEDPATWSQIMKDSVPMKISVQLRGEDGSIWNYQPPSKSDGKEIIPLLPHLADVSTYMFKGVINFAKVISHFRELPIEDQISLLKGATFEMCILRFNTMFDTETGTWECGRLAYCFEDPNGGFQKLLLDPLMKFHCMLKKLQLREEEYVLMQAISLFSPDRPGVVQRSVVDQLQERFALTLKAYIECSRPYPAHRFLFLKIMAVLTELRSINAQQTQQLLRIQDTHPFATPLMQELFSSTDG

Assay [13] concerns the target Nuclear receptor subfamily 1 group I member 2 (Homo sapiens) (UniProt O75469). Briefly: Human pregnane X receptor (PXR) activation by small molecules, qHTS assay (AID 1346985). Note: nearly all actives have a fitted effect of over 40% in size. A digest of the protocol:
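DPX-2 cells (HepG2 co-transfected with a PXR response element and a CYP3A4-promoter luciferase construct) were seeded at 2,000 per well, rested 5 hr at 37C, then exposed to DMSO-dissolved compounds for 24 hr. Activation was read as luciferase luminescence.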

Assay [14] has as its target Cytochrome P450 3A4 (Homo sapiens) (UniProt P08684). Briefly: Cytochrome P450 Family 3 Subfamily A Member 4 (CYP3A4) small molecule antagonists: luciferase reporter qHTS assay (AID 1671201). For activity change, negative = inhibition: series mostly up to about 120 µM. Note: nearly all actives have a fitted effect of over 50% in size. Note: potency is the fitted concentration of half-maximal effect. A digest of the protocol:
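Luminescent readout (RLU) proportional to CYP3A4 activity, from luciferin generated off a proluciferin substrate. Enzyme–substrate mix plus compound 10 min at room temp, NADPH regeneration 1 h, detection reagent 20 min.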

Assay [15] has as its target Cytochrome P450 2C9 (Homo sapiens) (UniProt P11712). Put plainly: Cytochrome P450 Family 2 Subfamily C Member 9 (CYP2C9) small molecule antagonists: luciferase reporter qHTS assay (AID 1671198). For activity change, negative = inhibition: series mostly up to about 120 µM. Note: nearly all actives have a fitted effect of over 50% in size. Note: potency is the fitted concentration of half-maximal effect. The method in brief:
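P450-Glo proluciferin substrate with CYP2C9 enzyme; 10 min RT preincubation, then NADPH regeneration 1 h at 37C; luciferin detection reagent 20 min RT, luminescence in relative luminescence units.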
% is set by controls: 0 for no effect and ±100 for the full control effect.

Chain of Cytochrome P450 2C19 (Homo sapiens) (P33261 whole entry, looked up): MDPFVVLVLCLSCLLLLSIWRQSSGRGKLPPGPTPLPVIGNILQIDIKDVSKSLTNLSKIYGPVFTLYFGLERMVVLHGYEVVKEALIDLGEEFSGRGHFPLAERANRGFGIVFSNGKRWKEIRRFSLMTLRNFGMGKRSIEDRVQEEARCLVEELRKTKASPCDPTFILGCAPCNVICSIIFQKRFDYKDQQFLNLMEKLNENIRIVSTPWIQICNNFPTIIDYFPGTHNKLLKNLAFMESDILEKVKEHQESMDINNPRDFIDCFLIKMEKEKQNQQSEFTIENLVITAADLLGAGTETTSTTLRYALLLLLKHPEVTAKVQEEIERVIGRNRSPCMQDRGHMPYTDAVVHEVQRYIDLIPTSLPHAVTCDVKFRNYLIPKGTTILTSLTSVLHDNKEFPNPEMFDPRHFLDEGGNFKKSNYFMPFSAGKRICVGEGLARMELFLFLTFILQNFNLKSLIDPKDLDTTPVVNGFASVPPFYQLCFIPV
Chain of Nuclear receptor subfamily 1 group I member 2 (Homo sapiens) (O75469 whole entry, looked up): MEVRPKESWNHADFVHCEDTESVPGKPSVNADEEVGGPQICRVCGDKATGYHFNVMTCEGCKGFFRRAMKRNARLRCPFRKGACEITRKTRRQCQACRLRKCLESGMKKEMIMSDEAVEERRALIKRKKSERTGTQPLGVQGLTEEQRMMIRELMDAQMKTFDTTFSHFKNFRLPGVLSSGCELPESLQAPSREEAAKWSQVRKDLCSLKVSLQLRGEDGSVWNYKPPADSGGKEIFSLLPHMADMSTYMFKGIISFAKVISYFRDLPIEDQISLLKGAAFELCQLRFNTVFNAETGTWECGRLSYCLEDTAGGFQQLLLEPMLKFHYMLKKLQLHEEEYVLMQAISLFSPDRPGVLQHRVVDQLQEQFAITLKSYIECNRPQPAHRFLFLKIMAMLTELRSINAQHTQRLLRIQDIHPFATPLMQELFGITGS
Chain of Cytochrome P450 2D6 (Homo sapiens) (P10635 whole entry, looked up): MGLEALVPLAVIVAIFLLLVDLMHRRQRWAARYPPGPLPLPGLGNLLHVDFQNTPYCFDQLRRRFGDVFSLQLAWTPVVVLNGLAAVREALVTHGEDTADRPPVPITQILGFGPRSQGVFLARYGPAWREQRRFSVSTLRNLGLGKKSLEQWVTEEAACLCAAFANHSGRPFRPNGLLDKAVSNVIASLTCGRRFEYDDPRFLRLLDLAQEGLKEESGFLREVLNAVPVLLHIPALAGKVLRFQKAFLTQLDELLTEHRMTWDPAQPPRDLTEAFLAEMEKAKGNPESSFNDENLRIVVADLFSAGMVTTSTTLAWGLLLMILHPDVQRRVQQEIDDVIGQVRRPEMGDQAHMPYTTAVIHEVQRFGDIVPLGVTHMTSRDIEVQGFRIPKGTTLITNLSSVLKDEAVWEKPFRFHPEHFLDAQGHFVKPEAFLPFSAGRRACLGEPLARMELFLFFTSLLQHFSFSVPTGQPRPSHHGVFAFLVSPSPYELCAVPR
Chain of Voltage-gated inwardly rectifying potassium channel KCNH2 (Homo sapiens) (Q12809 whole entry, looked up): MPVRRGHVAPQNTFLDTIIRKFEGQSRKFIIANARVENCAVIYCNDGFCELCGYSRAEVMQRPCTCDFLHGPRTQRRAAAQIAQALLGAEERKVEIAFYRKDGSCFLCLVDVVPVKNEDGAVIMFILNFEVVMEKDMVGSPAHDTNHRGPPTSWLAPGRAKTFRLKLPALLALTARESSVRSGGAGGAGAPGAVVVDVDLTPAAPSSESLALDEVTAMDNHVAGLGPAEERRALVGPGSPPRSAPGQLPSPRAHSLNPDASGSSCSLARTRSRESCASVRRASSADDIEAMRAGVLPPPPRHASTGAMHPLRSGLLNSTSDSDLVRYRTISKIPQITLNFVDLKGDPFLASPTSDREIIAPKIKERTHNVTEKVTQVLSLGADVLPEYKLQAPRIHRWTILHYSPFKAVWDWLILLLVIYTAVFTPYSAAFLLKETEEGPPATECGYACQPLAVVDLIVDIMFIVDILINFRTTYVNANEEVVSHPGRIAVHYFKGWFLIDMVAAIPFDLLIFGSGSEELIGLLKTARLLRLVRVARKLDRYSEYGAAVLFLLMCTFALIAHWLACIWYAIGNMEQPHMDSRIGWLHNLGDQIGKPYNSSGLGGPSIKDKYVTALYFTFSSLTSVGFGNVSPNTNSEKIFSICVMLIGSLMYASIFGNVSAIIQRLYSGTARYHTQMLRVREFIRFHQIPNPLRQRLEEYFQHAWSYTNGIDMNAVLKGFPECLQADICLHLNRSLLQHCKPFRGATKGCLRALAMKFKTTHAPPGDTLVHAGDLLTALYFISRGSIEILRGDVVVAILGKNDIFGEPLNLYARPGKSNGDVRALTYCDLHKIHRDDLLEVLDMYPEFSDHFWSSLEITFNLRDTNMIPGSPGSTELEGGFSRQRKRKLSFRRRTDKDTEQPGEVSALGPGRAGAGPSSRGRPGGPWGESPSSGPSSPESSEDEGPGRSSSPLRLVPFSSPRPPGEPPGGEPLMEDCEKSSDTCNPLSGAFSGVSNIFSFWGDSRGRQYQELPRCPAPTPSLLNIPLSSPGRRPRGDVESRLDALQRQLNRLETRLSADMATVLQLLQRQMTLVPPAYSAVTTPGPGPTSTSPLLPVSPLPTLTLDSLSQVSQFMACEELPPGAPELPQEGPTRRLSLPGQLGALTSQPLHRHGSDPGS
Chain of Cytochrome P450 2C9 (Homo sapiens) (P11712 whole entry, looked up): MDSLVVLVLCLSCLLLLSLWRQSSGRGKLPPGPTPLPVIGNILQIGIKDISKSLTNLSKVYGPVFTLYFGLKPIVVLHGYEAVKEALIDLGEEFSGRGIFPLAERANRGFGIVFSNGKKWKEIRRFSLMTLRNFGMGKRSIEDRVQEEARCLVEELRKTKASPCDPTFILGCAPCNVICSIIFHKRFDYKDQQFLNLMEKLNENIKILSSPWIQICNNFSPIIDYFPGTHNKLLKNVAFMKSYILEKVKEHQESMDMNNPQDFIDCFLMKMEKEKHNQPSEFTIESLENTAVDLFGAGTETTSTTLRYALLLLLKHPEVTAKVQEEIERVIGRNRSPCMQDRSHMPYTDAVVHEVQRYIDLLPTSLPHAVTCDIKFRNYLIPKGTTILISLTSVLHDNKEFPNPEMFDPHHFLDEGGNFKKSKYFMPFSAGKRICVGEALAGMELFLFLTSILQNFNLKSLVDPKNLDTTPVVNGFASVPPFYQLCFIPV
Chain of Cytochrome P450 3A4 (Homo sapiens) (P08684 whole entry, looked up): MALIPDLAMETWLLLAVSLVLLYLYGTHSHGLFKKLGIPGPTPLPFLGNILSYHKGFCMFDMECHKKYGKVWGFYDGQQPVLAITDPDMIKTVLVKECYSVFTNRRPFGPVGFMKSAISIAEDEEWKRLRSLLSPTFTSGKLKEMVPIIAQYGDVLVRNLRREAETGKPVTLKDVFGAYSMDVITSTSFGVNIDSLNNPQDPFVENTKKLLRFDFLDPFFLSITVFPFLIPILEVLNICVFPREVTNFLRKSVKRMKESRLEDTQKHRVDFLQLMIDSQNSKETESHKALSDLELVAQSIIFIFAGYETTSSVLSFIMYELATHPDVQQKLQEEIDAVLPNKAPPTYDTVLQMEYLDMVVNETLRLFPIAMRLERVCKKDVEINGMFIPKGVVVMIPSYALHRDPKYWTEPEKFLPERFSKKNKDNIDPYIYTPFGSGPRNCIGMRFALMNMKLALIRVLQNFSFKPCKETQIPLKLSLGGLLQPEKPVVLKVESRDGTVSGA

Consider `CC1=CC[C@@H]2C[C@H]1C2(C)C`, for which the activation in assay [1] was -0.516% [at 11.8 µM]. Besides, the activity change, negative = cytotoxicity is 1.01% [at 19 µM] in assay [2], -0.814% [at 19 µM] in assay [4] and -0.185% [at 19 µM] in [6]. The caspase activation in assay [3] was -0.809% [at 19 µM]. The caspase-3/7 activation in [5] is 0.0875% [at 19 µM]. Besides, the activity change, negative = inhibition is -8.83% [at 23.6 µM] in assay [7], -6.89% [at 23.6 µM] in assay [8], -16.3% [at 23.6 µM] in assay [9] and -0.97% [at 15.8 µM] in assay [10].

For the compound `Cc1ccc(S(=O)(=O)NC(=O)NC2CCCCC2)cc1`, the call in assay [1] and in [5] was inactive. For the same compound, the Potency result in assay [2], in assay [3], in [6], in assay [11], in [13] and in assay [7] was “inactive” in each case. Besides, the Potency entry in assay [8], in assay [9], in [10] and in [14] was “inactive” throughout. The max activation in assay [12] was -5.99%.

In the case of `BrC(Br)C(Br)Br`, the outcome in [1] was inactive. Besides, the Potency entry in [2], in assay [3], in assay [4], in assay [6], in [11] and in assay [7] was “inactive” throughout. Moreover, the Potency entry in assay [10] and in assay [14] was “inactive” throughout.

For `Nc1ccc(N=Nc2ccc(N)cc2)cc1`, in assay [1], the result was inactive. For the same compound, the Potency in assay [2] is 21.7 µM (active); in assay [4] it was 24.3 µM (active); in [6] it was 27.3 µM (active); in assay [9] it was 10 µM (active); in [14] it was 5.02 µM (active). Moreover, the Potency entry in assay [3], in assay [7] and in assay [10] was “inactive” throughout.

`Cc1cc(CCC(=O)OCCOCCOCCOC(=O)CCc2cc(C)c(O)c(C(C)(C)C)c2)cc(C(C)(C)C)c1O`: the compound was called inactive in [1] and in assay [5]. For the same compound, the Potency entry in [2], in assay [3], in assay [4], in assay [6], in assay [9] and in assay [10] was “inactive” each time. For the same compound, the Potency in assay [7] is 9.78 µM (active); in [8], 2.76 µM (active); in assay [15], 617 nM (active); in [14], 2.46 µM (active).

As to `c1ccc(CCCc2ccncc2)cc1`, the call in assay [1] and in assay [5] was inactive. Further, the Potency result in assay [2], in assay [3], in [6] and in assay [10] was “inactive” each time. The Potency in [11] was 30.6 µM (active); in [7], 4.48 µM (active); in assay [8] it was 0.633 µM (active); in assay [15], 2000 nM (active); in [9] it was 1.42 µM (active); in [14] it was 0.448 µM (active).

Take `CCCCCCCCCCCCCCCC(=O)OCC`: the compound was called inactive in assay [1]. The Potency entry in assay [2], in assay [3], in [4], in assay [6], in [11] and in assay [7] was “inactive” in each case. Besides, the Potency result in assay [8], in assay [15], in [9], in assay [10] and in assay [14] was “inactive” throughout.

Regarding `C[C@H](CS)C(=O)N1CCC[C@H]1C(=O)O`, the outcome in assay [1] and in assay [5] was inactive. In addition, the Potency entry in assay [2], in assay [3], in assay [4], in [6], in [9] and in assay [10] was “inactive” each time. Also, in [14], the Potency result was “inactive”. In addition, the max activation in assay [12] is 0.201%. The Potency in [8] is 21.9 µM (active).

For the compound `CC(C)(C)CCCCCCOC(=O)c1ccccc1C(=O)OCCCCCCC(C)(C)C`, the compound was classed as inactive in [1] and in [5]. Moreover, the Potency entry in [2], in assay [3], in assay [4], in assay [6], in assay [7] and in assay [15] was “inactive” throughout. In addition, the Potency entry in assay [9], in assay [10] and in [14] was “inactive” each time.

`CCOCCC(=O)OCC`: the outcome in [1] and in [5] was inactive. The Potency result in [2], in [3], in assay [6], in assay [11], in [7] and in assay [8] was “inactive” each time. In addition, the Potency entry in [15], in [10] and in assay [14] was “inactive” each time.
